According to the supplement of paper PMC4466140:

These binders were tested against AgAbp1 (assay: SPOT peptide array binding signal intensity (averaged, normalized) (arbitrary units (background-subtracted, floor 0; scale differs between SH3 domains)); higher = stronger binding of the SH3 domain to the peptide).
Procedure: (§1)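 GST-tagged SH3 domains from S. cerevisiae (Sc), A. gossypii (Ag), C. albicans (Ca) and S. pombe (Sp) were incubated at 10 ug/ml overnight at 4 C on cellulose SPOT membranes carrying 292 synthetic 15-mer peptides mined from the S. cerevisiae proteome (cysteines replaced by serines). Binding was detected with anti-GST antibody, HRP secondary and chemiluminescence, quantified with Genespotter, and reported as normalized spot intensities averaged over biological replicates.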

Binder | SPOT peptide array binding signal intensity
KRKRFNLLLPKPYLT | 46

These binders were tested against AgBbc1 in the same assay as above.
Procedure: as §1

Binder | SPOT peptide array binding signal intensity
KRKRFNLLLPKPYLT | 16.5

The binders below were run against AgBem1-D1 in the same assay as above.
Procedure: as §1

Binder | SPOT peptide array binding signal intensity
KRKRFNLLLPKPYLT | 136

What follows are binders tested against AgBzz1-D1 in the same assay as above.
Procedure: as §1

Binder | SPOT peptide array binding signal intensity
KRKRFNLLLPKPYLT | 33

The binders below were run against AgBzz1-D2 in the same assay as above.
Procedure: as §1

Binder | SPOT peptide array binding signal intensity
KRKRFNLLLPKPYLT | 19.5

The binders below were run against AgCyk3 in the same assay as above.
Procedure: as §1

Binder | SPOT peptide array binding signal intensity
KRKRFNLLLPKPYLT | 3

What follows are binders tested against AgFus1 in the same assay as above.
Procedure: as §1

Binder | SPOT peptide array binding signal intensity
KRKRFNLLLPKPYLT | 356

What follows are binders tested against AgHof1 in the same assay as above.
Procedure: as §1

Binder | SPOT peptide array binding signal intensity
KRKRFNLLLPKPYLT | 49.5

The binders below were run against AgHse1 in the same assay as above.
Procedure: as §1

Binder | SPOT peptide array binding signal intensity
KRKRFNLLLPKPYLT | 745

These binders were tested against AgLsb1 in the same assay as above.
Procedure: as §1

Binder | SPOT peptide array binding signal intensity
KRKRFNLLLPKPYLT | 14.5

The binders below were run against AgLsb4 in the same assay as above.
Procedure: as §1

Binder | SPOT peptide array binding signal intensity
KRKRFNLLLPKPYLT | 104

These binders were tested against AgMyo5 in the same assay as above.
Procedure: as §1

Binder | SPOT peptide array binding signal intensity
KRKRFNLLLPKPYLT | 0.75

These binders were tested against AgNbp2 in the same assay as above.
Procedure: as §1

Binder | SPOT peptide array binding signal intensity
KRKRFNLLLPKPYLT | 99

The binders below were run against AgRvs167 in the same assay as above.
Procedure: as §1

Binder | SPOT peptide array binding signal intensity
KRKRFNLLLPKPYLT | 6.17

These binders were tested against AgSho1 in the same assay as above.
Procedure: as §1

Binder | SPOT peptide array binding signal intensity
KRKRFNLLLPKPYLT | 58

The binders below were run against AgSla1-D1-D2 in the same assay as above.
Procedure: as §1

Binder | SPOT peptide array binding signal intensity
KRKRFNLLLPKPYLT | 578

What follows are binders tested against AgSla1-D3 in the same assay as above.
Procedure: as §1

Binder | SPOT peptide array binding signal intensity
KRKRFNLLLPKPYLT | 4

The binders below were run against CaAbp1-D1 in the same assay as above.
Procedure: as §1

Binder | SPOT peptide array binding signal intensity
KRKRFNLLLPKPYLT | 458

The binders below were run against CaAbp1-D2 in the same assay as above.
Procedure: as §1

Binder | SPOT peptide array binding signal intensity
KRKRFNLLLPKPYLT | 418

The binders below were run against CaBbc1 in the same assay as above.
Procedure: as §1

Binder | SPOT peptide array binding signal intensity
KRKRFNLLLPKPYLT | 39.5

What follows are binders tested against CaBem1-D1 in the same assay as above.
Procedure: as §1

Binder | SPOT peptide array binding signal intensity
KRKRFNLLLPKPYLT | 31

These binders were tested against CaBzz1-D1 in the same assay as above.
Procedure: as §1

Binder | SPOT peptide array binding signal intensity
KRKRFNLLLPKPYLT | 28

Each binder was assayed against CaBzz1-D2 in the same assay as above.
Procedure: as §1

Binder | SPOT peptide array binding signal intensity
KRKRFNLLLPKPYLT | 46.5

The binders below were run against CaCyk3 in the same assay as above.
Procedure: as §1

Binder | SPOT peptide array binding signal intensity
KRKRFNLLLPKPYLT | 5

What follows are binders tested against CaFus1 in the same assay as above.
Procedure: as §1

Binder | SPOT peptide array binding signal intensity
KRKRFNLLLPKPYLT | 548

Each binder was assayed against CaHof1 in the same assay as above.
Procedure: as §1

Binder | SPOT peptide array binding signal intensity
KRKRFNLLLPKPYLT | 1.5

Each binder was assayed against CaHse1 in the same assay as above.
Procedure: as §1

Binder | SPOT peptide array binding signal intensity
KRKRFNLLLPKPYLT | 25.5

The binders below were run against CaLsb1 in the same assay as above.
Procedure: as §1

Binder | SPOT peptide array binding signal intensity
KRKRFNLLLPKPYLT | 8

These binders were tested against CaLsb4 in the same assay as above.
Procedure: as §1

Binder | SPOT peptide array binding signal intensity
KRKRFNLLLPKPYLT | 43.5

Each binder was assayed against CaMyo5 in the same assay as above.
Procedure: as §1

Binder | SPOT peptide array binding signal intensity
KRKRFNLLLPKPYLT | 1

Each binder was assayed against CaNbp2 in the same assay as above.
Procedure: as §1

Binder | SPOT peptide array binding signal intensity
KRKRFNLLLPKPYLT | 192

These binders were tested against CaRvs167 in the same assay as above.
Procedure: as §1

Binder | SPOT peptide array binding signal intensity
KRKRFNLLLPKPYLT | 8.5

The binders below were run against CaRvs167-3 in the same assay as above.
Procedure: as §1

Binder | SPOT peptide array binding signal intensity
KRKRFNLLLPKPYLT | 692

What follows are binders tested against CaSho1 in the same assay as above.
Procedure: as §1

Binder | SPOT peptide array binding signal intensity
KRKRFNLLLPKPYLT | 592

Each binder was assayed against CaSla1-D1-D2 in the same assay as above.
Procedure: as §1

Binder | SPOT peptide array binding signal intensity
KRKRFNLLLPKPYLT | 1

What follows are binders tested against CaSla1-D3 in the same assay as above.
Procedure: as §1

Binder | SPOT peptide array binding signal intensity
KRKRFNLLLPKPYLT | 6.5

These binders were tested against ScAbp1 in the same assay as above.
Procedure: as §1

Binder | SPOT peptide array binding signal intensity
KRKRFNLLLPKPYLT | 24

The binders below were run against ScBbc1 in the same assay as above.
Procedure: as §1

Binder | SPOT peptide array binding signal intensity
KRKRFNLLLPKPYLT | 6

What follows are binders tested against ScBem1-D1 in the same assay as above.
Procedure: as §1

Binder | SPOT peptide array binding signal intensity
KRKRFNLLLPKPYLT | 22

The binders below were run against ScBzz1-D1 in the same assay as above.
Procedure: as §1

Binder | SPOT peptide array binding signal intensity
KRKRFNLLLPKPYLT | 3

These binders were tested against ScBzz1-D2 in the same assay as above.
Procedure: as §1

Binder | SPOT peptide array binding signal intensity
KRKRFNLLLPKPYLT | 40

The binders below were run against ScCyk3 in the same assay as above.
Procedure: as §1

Binder | SPOT peptide array binding signal intensity
KRKRFNLLLPKPYLT | 58

These binders were tested against ScFus1 in the same assay as above.
Procedure: as §1

Binder | SPOT peptide array binding signal intensity
KRKRFNLLLPKPYLT | 570

What follows are binders tested against ScHof1 in the same assay as above.
Procedure: as §1

Binder | SPOT peptide array binding signal intensity
KRKRFNLLLPKPYLT | ≤ 0

What follows are binders tested against ScHse1 in the same assay as above.
Procedure: as §1

Binder | SPOT peptide array binding signal intensity
KRKRFNLLLPKPYLT | 1210

These binders were tested against ScLsb1 in the same assay as above.
Procedure: as §1

Binder | SPOT peptide array binding signal intensity
KRKRFNLLLPKPYLT | 34.8

The binders below were run against ScLsb2 in the same assay as above.
Procedure: as §1

Binder | SPOT peptide array binding signal intensity
KRKRFNLLLPKPYLT | 8.5

The binders below were run against ScLsb3 in the same assay as above.
Procedure: as §1

Binder | SPOT peptide array binding signal intensity
KRKRFNLLLPKPYLT | 114

What follows are binders tested against ScLsb4 in the same assay as above.
Procedure: as §1

Binder | SPOT peptide array binding signal intensity
KRKRFNLLLPKPYLT | 10

These binders were tested against ScMyo3 in the same assay as above.
Procedure: as §1

Binder | SPOT peptide array binding signal intensity
KRKRFNLLLPKPYLT | 1.5

These binders were tested against ScMyo5 in the same assay as above.
Procedure: as §1

Binder | SPOT peptide array binding signal intensity
KRKRFNLLLPKPYLT | 0.5

Each binder was assayed against ScNbp2 in the same assay as above.
Procedure: as §1

Binder | SPOT peptide array binding signal intensity
KRKRFNLLLPKPYLT | 158

These binders were tested against ScPex13 in the same assay as above.
Procedure: as §1

Binder | SPOT peptide array binding signal intensity
KRKRFNLLLPKPYLT | 0.75

The binders below were run against ScRvs167 in the same assay as above.
Procedure: as §1

Binder | SPOT peptide array binding signal intensity
KRKRFNLLLPKPYLT | 5

What follows are binders tested against ScSho1 in the same assay as above.
Procedure: as §1

Binder | SPOT peptide array binding signal intensity
KRKRFNLLLPKPYLT | 474

The binders below were run against ScSla1-D1-D2 in the same assay as above.
Procedure: as §1

Binder | SPOT peptide array binding signal intensity
KRKRFNLLLPKPYLT | 96

Each binder was assayed against ScSla1-D3 in the same assay as above.
Procedure: as §1

Binder | SPOT peptide array binding signal intensity
KRKRFNLLLPKPYLT | 2.75

Each binder was assayed against SpAbp1-D1 in the same assay as above.
Procedure: as §1

Binder | SPOT peptide array binding signal intensity
KRKRFNLLLPKPYLT | 146

What follows are binders tested against SpBbc1 in the same assay as above.
Procedure: as §1

Binder | SPOT peptide array binding signal intensity
KRKRFNLLLPKPYLT | 10.8

What follows are binders tested against SpBzz1-D1 in the same assay as above.
Procedure: as §1

Binder | SPOT peptide array binding signal intensity
KRKRFNLLLPKPYLT | 94.5
